Results on eight compounds are retold here after the supplement of paper PMC7366291.

Where a name gives a salt, the structure may show the parent alone. ± gives the standard deviation or the standard deviation of the averaged measurements.

Holding throughout (settings): 25 µM; exposure: 24-48 hpf
The test system of assay [1] is Danio rerio Tg(wt1b:EGFP) embryo, pronephros. As to the kind of experiment: glomerular separation, fold change vs DMSO control; higher = glomeruli further apart (abnormal). The method, boiled down: (§1)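 Each feature value is a fold change relative to the mean of same-day DMSO-treated embryos. Embryos of the Tg(wt1b:EGFP) zebrafish line, dechorionated, received 25 μM compound in 0.5% DMSO from 24 to 48 hpf at 28.5°C, in HEPES-buffered E3 with 0.003% PTU. Distances and angles were computed by a Fiji macro from 16 manually set reference points on maximum projections of dorsal pronephros images, and values beyond 2 SD of the feature mean were removed.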

For assay [2] the test system is unchanged. The experiment in a line: glomerular width (mean of left and right), fold change vs DMSO control; higher = wider glomerulus. The method, boiled down: as §1
Assay [3] has the same test system. As to the kind of experiment: fraction of imaged embryos annotated as normal kidney; higher = less nephrotoxic; extreme values may be limits of the assay. The method, boiled down: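 From 24 to 48 hpf at 28.5°C, dechorionated Tg(wt1b:EGFP) zebrafish embryos in 12-well plates were kept in 5 mM HEPES-buffered E3 with 0.003% PTU, 0.5% DMSO and 25 μM compound. Pronephroi were imaged by widefield fluorescence at 470 nm and judged by eye from maximum projections. Reported is the proportion of embryos per treatment in the normal-kidney category.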

Assay [4] has the same test system. As to the kind of experiment: pronephric angle neck segment to proximal convoluted tubule (mean of left and right), fold change vs DMSO control; higher = larger pronephric angle. The method, boiled down:
as §1

As to `c1cnc(N2CCN(Cc3ccc4c(c3)OCO4)CC2)nc1` [Piribedil hydrochloride], in assay [1], the glomerular separation came out at 1.01 ± 0.4. Besides, the glomerular width in assay [2] is 0.962 ± 0.028. The “fraction of imaged embryos annotated as normal kidney” value (from here on “fraction of imaged embryos annotated”) in assay [3] was 0.833. Further, the “pronephric angle neck segment” value in assay [4] turned out to be 1.01 ± 0.055.
The like results for `CN1C(=O)OC(C)(C)C1=O` [Trimethadione] were, in that order, 0.837 ± 0.27, 0.996 ± 0.064, 0.75 and 0.935 ± 0.026.
On the same counts, the results for `NC[C@H]1O[C@H](O[C@H]2[C@H](O)[C@@H](O[C@H]3O[C@H](CO)[C@@H](O)[C@H](N)[C@H]3O)[C@H](N)C[C@@H]2N)[C@H](N)C[C@@H]1O` [Tobramycin] are 1.49 ± 0.73, 0.94 ± 0.056, 0.583 and 1.01 ± 0.011.
On the same counts, the results for `CC[C@H](C)[C@H](N)C1=N[C@H](C(=O)N[C@@H](CC(C)C)C(=O)N[C@H](CCC(=O)O)C(=O)N[C@H](C(=O)N[C@H]2CCCCNC(=O)[C@H](CC(N)=O)NC(=O)[C@@H](CC(=O)O)NC(=O)[C@H](Cc3cnc[nH]3)NC(=O)[C@@H](Cc3ccccc3)NC(=O)[C@H]([C@@H](C)CC)NC(=O)[C@@H](CCCN)NC2=O)[C@@H](C)CC)CS1` [Bacitracin] are 0.822 ± 0.28, 0.912 ± 0.019, 1 and 1.01 ± 0.013.
Compound `Nc1ccc(S(=O)(=O)NC(=O)c2ccccc2)cc1` [Sulfabenzamide] came in with a glomerular separation in assay [1] of 1.2 ± 0.49. Besides, the glomerular width in assay [2] came out at 0.98 ± 0.04. For the same compound, the “fraction of imaged embryos annotated” value in assay [3] worked out at 0.667. The “pronephric angle neck segment” value in assay [4] is 1.09 ± 0.0044.
`O=C1c2c(O)cccc2Cc2cccc(O)c21` [Anthralin]: the glomerular separation in assay [1] was determined as 0.949 ± 0.28. This compound came in with a glomerular width in assay [2] of 0.986 ± 0.02. Further, the “fraction of imaged embryos annotated” value in assay [3] is 0.909. Moreover, the “pronephric angle neck segment” value in assay [4] worked out at 1.06 ± 0.014.
`N=C(N)NC(=O)Cc1c(Cl)cccc1Cl` [Guanfacine hydrochloride] had a glomerular separation in assay [1] of 0.827 ± 0.15. The glomerular width in assay [2] stood at 1.08 ± 0.1. Moreover, in assay [3], the “fraction of imaged embryos annotated” value was 0.583. In addition, the “pronephric angle neck segment” value in assay [4] was found to be 0.978 ± 0.025.
The like results for `COc1ccccc1Oc1c(NS(=O)(=O)c2ccc(C(C)(C)C)cc2)nc(-c2ncccn2)nc1OCCO` [Bosentan] were, in that order, 1.19 ± 0.5, 1.02 ± 0.034, 0.833 and 1.03 ± 0.029.
